For orientation: AC50 means the concentration giving half of the maximal activity seen.

Drawing on PubChem BioAssay (EPA / NIEHS), this text covers outcome and AC50 for 6 compounds.

“And” between values parts separate entries of the source, which are not always exact repeats. Equal entries are not always repeated. The source holds several records for some structures; these can differ, active in one and inactive in another. The source made the active and inactive calls. How the source made its calls: active means hit-call score of the fitted dose curve at least 0.9, where 1 is the maximum; inactive means score below 0.9.

Holding throughout (details): mRNA level, 48 h; actives raise or lower the signal
Read-out in test [1]: adenosine kinase (ADK) gene, ADK (gene 132)
The test is described as follows: LTEA_HepaRG_ADK: Life Technologies and Expression Analysis (LTEA) Assay for adenosine kinase (ADK) gene using HepaRG (AID 2283471). An outline of the steps: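 Read-out is ADK transcript level measured by qRT-PCR and normalised to three housekeeping genes. Cells are human HepaRG, dosed for 48 h at up to 100 uM in 0.5% DMSO. Gain or loss of signal is fitted against DMSO controls.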

Read-out in test [2]: Alpha-fetoprotein (AFP) gene, AFP (gene 174)
The experiment in a line: LTEA_HepaRG_AFP: Life Technologies and Expression Analysis (LTEA) Assay for Alpha-fetoprotein (AFP) gene using HepaRG (AID 2283472). The procedure, abridged: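 AFP transcript measured by TaqMan qRT-PCR with three housekeeping genes for normalization, after 48 h chemical treatment of HepaRG cells (top 100 uM, half-log steps, 0.5% DMSO). Gain or loss fitted against vehicle.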

Read-out in another test: BCL2L11 (gene 10018)
The experiment in a line: LTEA_HepaRG_BCL2L11: Life Technologies and Expression Analysis (LTEA) Assay for Bcl-2 (BCL2L11) gene using HepaRG (AID 2283473). An outline of the steps: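 Differentiated human HepaRG cells were exposed 48 h in serum-free induction medium to eight half-log concentrations up to 100 uM in 0.5% DMSO, in duplicate. BCL2L11 mRNA was quantified by TaqMan qRT-PCR, normalized to ACTB, GAPDH and POLR2A; induction or repression fitted versus DMSO.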

Read-out in test [3]: Bcl-2 (BID) gene, BID (gene 637)
The experiment in a line: LTEA_HepaRG_BID: Life Technologies and Expression Analysis (LTEA) Assay for Bcl-2 (BID) gene using HepaRG (AID 2283476). The procedure, abridged:
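Duplicate 48 h treatments of HepaRG cells in serum-free induction medium spanned 100 uM downward in half-log steps, 0.5% DMSO. Transcript change quantified by qRT-PCR against three housekeeping genes, fitted up or down versus DMSO.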

Read-out in test [4]: Cytochrome P450 (CYP24A1), CYP24A1 (gene 1591)
The experiment in a line: LTEA_HepaRG_CYP24A1: Life Technologies and Expression Analysis (LTEA) Assay for Cytochrome P450 (CYP24A1) using HepaRG (AID 2283478). The procedure, abridged: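 HepaRG cells plated 48 h, then exposed in duplicate in serum-free induction medium for 48 h to 8-point half-log series from 100 uM in 0.5% DMSO. CYP24A1 mRNA by Fluidigm qRT-PCR, normalized to ACTB, GAPDH, POLR2A; bidirectional fit versus DMSO.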

Read-out in test [5]: cysteine-aspartic acid protease (CASP8), CASP8 (gene 841)
The test is described as follows: LTEA_HepaRG_CASP8: Life Technologies and Expression Analysis (LTEA) Assay for cysteine-aspartic acid protease (CASP8) using HepaRG (AID 2283480). An outline of the steps:
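qRT-PCR readout of CASP8 mRNA, normalized to three housekeeping genes, after 48 h chemical exposure of HepaRG cells; 8-point half-log series, top 100 uM, 0.5% DMSO vehicle. Bidirectional curve fitting against DMSO baseline.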

Read-out in test [6]: Cytochrome P450 (CYP2B6), CYP2B6 (gene 1555)
The test is described as follows: LTEA_HepaRG_CYP2B6: Life Technologies and Expression Analysis (LTEA) Assay for Cytochrome P450 (CYP2B6) using HepaRG (AID 2283481). The procedure, abridged: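 Differentiated human HepaRG cells in serum-free induction medium, dosed in duplicate for 48 h over 8 half-log concentrations topping at 100 uM (0.5% DMSO). CYP2B6 mRNA measured by TaqMan qRT-PCR, normalized to ACTB, GAPDH, POLR2A; bidirectional fit versus DMSO.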

Read-out in test [7]: Cytochrome P450 2C19 (Homo sapiens) (UniProt P33261)
The test is described as follows: LTEA_HepaRG_CYP2C19: Life Technologies and Expression Analysis (LTEA) Assay for CYP2C19 using HepaRG (AID 2283482). An outline of the steps:
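Differentiated HepaRG cells in serum-free induction medium exposed 48 h in duplicate, 8 concentrations from 100 uM by half-log steps in 0.5% DMSO. CYP2C19 mRNA measured by TaqMan qRT-PCR, normalized to ACTB, GAPDH, POLR2A. Bidirectional fit versus DMSO.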

Read-out in the next test: CYP2C8 (gene 1558)
The experiment in a line: LTEA_HepaRG_CYP2C8: Life Technologies and Expression Analysis (LTEA) Assay for CYP2C8 using HepaRG (AID 2283483). An outline of the steps: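 HepaRG (human liver line), 48 h chemical exposure, 8-pt half-log series from 100 uM, 0.5% DMSO vehicle. Readout: CYP2C8 transcript by qRT-PCR, housekeeping-normalized. Bidirectional fit vs DMSO baseline.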

Read-out in the next test: CYP2C9 (gene 1559)
The experiment in a line: LTEA_HepaRG_CYP2C9: Life Technologies and Expression Analysis (LTEA) Assay for CYP2C9 using HepaRG (AID 2283484). The procedure, abridged:
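HepaRG, 48 h dosing, 8-pt half-log series, top 100 uM, 0.5% DMSO vehicle. Read-out: CYP2C9 transcript by TaqMan qRT-PCR, housekeeping-normalized (ACTB/GAPDH/POLR2A). Gain or loss fitted vs DMSO baseline.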

Read-out in the next test: CYP2E1 (gene 1571)
The test is described as follows: LTEA_HepaRG_CYP2E1: Life Technologies and Expression Analysis (LTEA) Assay for CYP2E1 using HepaRG (AID 2283485). An outline of the steps: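 CYP2E1 transcript measured by Fluidigm qRT-PCR against three housekeeping genes in human HepaRG cells treated 48 h (top 100 uM, half-log steps, 0.5% DMSO vehicle). Gain or loss fitted relative to DMSO baseline.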

Read-out in a further test: CYP4A11 (gene 1579)
The test is described as follows: LTEA_HepaRG_CYP4A11: Life Technologies and Expression Analysis (LTEA) Assay for CYP4A11 using HepaRG (AID 2283486). An outline of the steps: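 Differentiated HepaRG cells, 48 h after plating, exposed in duplicate for 48 h to 8 half-log concentrations up to 100 uM in 0.5% DMSO in serum-free induction medium. CYP4A11 mRNA measured by TaqMan qRT-PCR, normalized to ACTB, GAPDH and POLR2A.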

Read-out in test [8]: Cytochrome P450 3A4 (Homo sapiens) (UniProt P08684)
The experiment in a line: LTEA_HepaRG_CYP3A4: Life Technologies and Expression Analysis (LTEA) Assay for CYP3A4 using HepaRG (AID 2283487). The procedure, abridged: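 HepaRG, 48 h exposure, 8-pt CRC from 100 uM (half-log), 0.5% DMSO, duplicates; serum-free induction medium. Readout: CYP3A4 mRNA, qRT-PCR, ACTB/GAPDH/POLR2A normalization. Bidirectional fit vs DMSO.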

Read-out in test [9]: DNA damage-inducible transcript 3 (DDIT3), DDIT3 (gene 1649)
The experiment in a line: LTEA_HepaRG_DDIT3: Life Technologies and Expression Analysis (LTEA) Assay for DNA damage-inducible transcript 3 (DDIT3) using HepaRG (AID 2283488). The procedure, abridged: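 DDIT3 transcript was quantified by qRT-PCR with ACTB/GAPDH/POLR2A normalization after 48 h chemical treatment of differentiated HepaRG cells in 0.5% DMSO. Dosing was eight-point, half-log, top 100 uM, duplicate wells. Curves fitted bidirectionally versus DMSO.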

Read-out in test [10]: Pro-epidermal growth factor (Homo sapiens) (UniProt P01133)
The test is described as follows: LTEA_HepaRG_EGF: Life Technologies and Expression Analysis (LTEA) Assay for Epidermal growth factor (EGF) using HepaRG (AID 2283489). An outline of the steps:
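HepaRG cells (~100,000/well, 48 h pre-culture) exposed in duplicate for 48 h in serum-free induction medium to 8 half-log concentrations up to 100 uM in 0.5% DMSO. EGF mRNA by qRT-PCR, normalized to ACTB/GAPDH/POLR2A; bidirectional fit versus DMSO.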

Sequence of Cytochrome P450 3A4 (Homo sapiens) (P08684 whole entry, looked up): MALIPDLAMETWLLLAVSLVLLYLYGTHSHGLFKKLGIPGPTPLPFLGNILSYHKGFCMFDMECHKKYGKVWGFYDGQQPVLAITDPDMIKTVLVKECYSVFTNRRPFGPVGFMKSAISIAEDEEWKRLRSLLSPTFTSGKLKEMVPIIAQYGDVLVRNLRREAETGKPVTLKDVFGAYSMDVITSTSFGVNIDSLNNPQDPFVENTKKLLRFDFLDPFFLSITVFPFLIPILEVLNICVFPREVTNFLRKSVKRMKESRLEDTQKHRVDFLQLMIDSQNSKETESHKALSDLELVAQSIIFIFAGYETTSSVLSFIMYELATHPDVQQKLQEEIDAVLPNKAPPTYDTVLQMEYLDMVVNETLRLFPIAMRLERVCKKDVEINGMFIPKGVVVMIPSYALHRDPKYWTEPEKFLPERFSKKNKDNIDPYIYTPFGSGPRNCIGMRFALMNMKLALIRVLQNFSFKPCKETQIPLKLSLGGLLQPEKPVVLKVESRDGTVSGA
Sequence of Cytochrome P450 2C19 (Homo sapiens) (P33261 whole entry, looked up): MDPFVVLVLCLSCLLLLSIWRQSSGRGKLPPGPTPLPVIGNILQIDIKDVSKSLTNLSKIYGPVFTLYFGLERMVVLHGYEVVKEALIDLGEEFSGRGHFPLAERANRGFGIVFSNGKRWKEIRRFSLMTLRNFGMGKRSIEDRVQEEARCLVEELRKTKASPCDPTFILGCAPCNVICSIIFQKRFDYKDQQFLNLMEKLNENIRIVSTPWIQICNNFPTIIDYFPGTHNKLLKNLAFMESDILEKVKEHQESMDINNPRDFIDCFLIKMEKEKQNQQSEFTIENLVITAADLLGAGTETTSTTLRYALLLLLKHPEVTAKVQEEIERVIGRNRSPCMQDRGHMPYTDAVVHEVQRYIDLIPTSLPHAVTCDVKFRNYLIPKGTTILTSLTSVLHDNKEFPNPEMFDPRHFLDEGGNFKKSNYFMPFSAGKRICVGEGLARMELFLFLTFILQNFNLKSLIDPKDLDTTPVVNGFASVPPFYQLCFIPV

As to `CNC(=O)/C=C(\C)OP(=O)(OC)OC`, the outcome (in [1]; in test [2]; with BCL2L11 (gene 10018); in [3]; in test [4]; in test [5]) was inactive. Also, the result (in [6]; in [7]; with CYP2C8 (gene 1558); with CYP2C9 (gene 1559); with CYP2E1 (gene 1571); with CYP4A11 (gene 1579)) was inactive. For the same compound, the result in test [8], in test [9] and in [10] was inactive.
Turning to `CCN(CC)C(=O)SCc1ccc(Cl)cc1`, the result (in test [1]; in test [2]; with BCL2L11 (gene 10018); in test [3]; in test [4]; in [5]) was inactive. In addition, the outcome (in the test with CYP2C8 (gene 1558); in the test with CYP2C9 (gene 1559); with CYP4A11 (gene 1579); in test [9]; in test [10]) was inactive. Besides, the AC50 in [6] is 4.36 µM (active); in test [7] it was 17.7 µM (active); in the test with CYP2E1 (gene 1571) it was 27.3 µM (active); in test [8] it was 9.92 µM (active).
For the compound `N#Cc1c(Cl)c(Cl)c(Cl)c(C#N)c1Cl`, the compound was called inactive (in [1]; in test [2]; in the test with BCL2L11 (gene 10018); in test [3]; in test [4]; in [5]). Besides, the compound was classed as inactive (in test [6]; in [7]; with CYP2C9 (gene 1559)). Also, the half-maximal activity concentration (AC50) is 50 µM (active) with CYP2C8 (gene 1558); 66.1 µM (active) with CYP2E1 (gene 1571); 50 µM (active) with CYP4A11 (gene 1579); 19 µM (active) in test [8]; 19.1 µM (active) in test [9]; 6.66 µM (active) in test [10].
Take `COP(=S)(OC)Oc1ccc([N+](=O)[O-])cc1`: the compound was classed as inactive (in test [1]; in test [2]; with BCL2L11 (gene 10018); in [3]; in test [4]; in [5]). The call (with CYP2C8 (gene 1558); in the test with CYP2C9 (gene 1559); with CYP2E1 (gene 1571); in the test with CYP4A11 (gene 1579); in test [8]; in test [9]) was inactive. Besides, the outcome in [10] was inactive. Besides, the AC50 in test [6] was 15.7 µM (active); in test [7], 50 µM (active).
As for `CC(C)(C)C(O)C(Oc1ccc(Cl)cc1)n1cncn1` (stereo not given), the call (in test [1]; with BCL2L11 (gene 10018); in test [3]; in [4]; in test [5]; with CYP2C8 (gene 1558)) was inactive. For the same compound, the compound was classed as inactive (with CYP2C9 (gene 1559); in test [9]; in [10]). Further, the AC50 was 4.76 µM (active) and 9.92 µM (active) and 50 µM (active) in test [2]; 2.21 µM (active) and 3.37 µM (active) and 1.68 µM (active) in [6]; 2.61 µM (active) and 3.24 µM (active) and 1.89 µM (active) in [7]; 3.91 µM (active) and 4.21 µM (active) in the test with CYP2C8 (gene 1558); 25.8 µM (active) and 25.3 µM (active) and 29.5 µM (active) with CYP2E1 (gene 1571); 18.1 µM (active) and 13.8 µM (active) and 25.4 µM (active) with CYP4A11 (gene 1579).
Regarding `CCOC1Oc2ccc(OS(C)(=O)=O)cc2C1(C)C` (stereo not given), the compound was classed as inactive (in test [1]; with BCL2L11 (gene 10018); in [3]; in test [4]; in test [5]; in test [10]). Besides, the AC50 was 72.3 µM (active) in test [2]; 91.3 µM (active) in test [6]; 11.7 µM (active) in [7]; 86.4 µM (active) with CYP2C8 (gene 1558); 82 µM (active) with CYP2C9 (gene 1559); 62.6 µM (active) in the test with CYP2E1 (gene 1571). The figures for the AC50 (in the test with CYP4A11 (gene 1579); in test [8]; in test [9]) were 69.1 µM (active), 11.8 µM (active) and 93 µM (active), respectively.
